# Laboratory results taken from PMC5540273 (PLoS ONE, 2017).
# Read-outs that look alike come from different tables or passages of the source.
# How the values were obtained:
# TAOK1 = conditions: concentration: 1 μM, replicates: in singlicate; n = 1
# TAOK2 = conditions: concentration: 1 μM, replicates: in singlicate; n = 1
# TAOK3 = conditions: concentration: 1 μM, replicates: in singlicate; n = 1
# TBK1 = conditions: concentration: 1 μM, replicates: in singlicate; n = 1
# TEC = conditions: concentration: 1 μM, replicates: in singlicate; n = 1
# TESK1 = conditions: concentration: 1 μM, replicates: in singlicate; n = 1
# TGFBR1 = conditions: n = 1
# TGFBR2 = conditions: concentration: 1 μM, replicates: in singlicate; n = 1
# TIE1 = conditions: concentration: 1 μM, replicates: in singlicate; n = 1
# TIE2 = tested on: T1, TIE2; conditions: concentration: 1 μM, replicates: in singlicate; n = 1
# T1 construct: gene TEK
# TLK1 = conditions: concentration: 1 μM, replicates: in singlicate; n = 1
# TLK2 = conditions: concentration: 1 μM, replicates: in singlicate; n = 1
# TNIK = conditions: concentration: 1 μM, replicates: in singlicate; n = 1
# TNK1 = conditions: concentration: 1 μM, replicates: in singlicate; n = 1
# TNK2 = conditions: concentration: 1 μM, replicates: in singlicate; n = 1
# TNNI3K = conditions: concentration: 1 μM, replicates: in singlicate; n = 1
# TRKA = tested on: T2, TRKA; conditions: concentration: 1 μM, replicates: in singlicate; n = 1
# T2 construct: gene NTRK1
# TRKB = conditions: concentration: 1 μM, replicates: in singlicate; n = 1
# TRKC = tested on: T3, TRKC; conditions: concentration: 1 μM, replicates: in singlicate; n = 1
# T3 construct: gene NTRK3
# TRPM6 = conditions: concentration: 1 μM, replicates: in singlicate; n = 1
# [1] = concentration: 1 μM, replicates: in singlicate
# 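Also: KINOMEscan kinase panel screen.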
structure (smiles),measurement,setting,value
COc1ccc(Nc2nccc(N3CCC(NC(=O)c4cc5ccccc5s4)C3)n2)cc1 (centres unmarked) [GSK1379738],%Inh,TAOK1,0%
same,%Inh,TAOK2,0%
same,%Inh,TAOK3,0%
same,%Inh,TBK1,22%
same,%Inh,TEC,12%
same,%Inh,TESK1,30%
same,%Inh,TGFBR1; [1],17%
same,%Inh,TGFBR2,0%
same,%Inh,TIE1,0%
same,%Inh,TIE2,0%
same,%Inh,TLK1,3%
same,%Inh,TLK2,0%
same,%Inh,TNIK,0%
same,%Inh,TNK1,11%
same,%Inh,TNK2,18%
same,%Inh,TNNI3K,0%
same,%Inh,TRKA,60%
same,%Inh,TRKB,32%
same,%Inh,TRKC,0%
same,%Inh,TRPM6,39%
Cc1c(Cn2c(C)c(C)n3c(=O)cc(N4CCOCC4)nc23)cccc1C(F)(F)F [GSK2328680],%Inh,TAOK1,0%
same,%Inh,TAOK2,0%
same,%Inh,TAOK3,0%
same,%Inh,TBK1,9%
same,%Inh,TEC,5%
same,%Inh,TESK1,22%
same,%Inh,TGFBR1; [1],9%
same,%Inh,TGFBR2,0%
same,%Inh,TIE1,54%
same,%Inh,TIE2,0%
same,%Inh,TLK1,0%
same,%Inh,TLK2,0%
same,%Inh,TNIK,0%
same,%Inh,TNK1,0%
same,%Inh,TNK2,13%
same,%Inh,TNNI3K,0%
same,%Inh,TRKA,12%
same,%Inh,TRKB,0%
same,%Inh,TRKC,21%
same,%Inh,TRPM6,0%
O=C1NC(=O)C(c2ccc(Cl)cc2)=C1Nc1ccc(O)cc1 [SB-340867],%Inh,TAOK1,0%
same,%Inh,TAOK2,0%
same,%Inh,TAOK3,0%
same,%Inh,TBK1,0%
same,%Inh,TEC,0%
same,%Inh,TESK1,12%
same,%Inh,TGFBR1; [1],1%
same,%Inh,TGFBR2,0%
same,%Inh,TIE1,0%
same,%Inh,TIE2,0%
same,%Inh,TLK1,10%
same,%Inh,TLK2,0%
same,%Inh,TNIK,0%
same,%Inh,TNK1,46%
same,%Inh,TNK2,0%
same,%Inh,TNNI3K,0%
same,%Inh,TRKA,0%
same,%Inh,TRKB,5%
same,%Inh,TRKC,0%
same,%Inh,TRPM6,9%
c1ccc(-c2ccnc3[nH]ccc23)cc1 [SB-693578],%Inh,TAOK1,0%
same,%Inh,TAOK2,0%
same,%Inh,TAOK3,0%
same,%Inh,TBK1,11%
same,%Inh,TEC,5%
same,%Inh,TESK1,43%
same,%Inh,TGFBR1; [1],0%
same,%Inh,TGFBR2,10%
same,%Inh,TIE1,0%
same,%Inh,TIE2,0%
same,%Inh,TLK1,7%
same,%Inh,TLK2,0%
same,%Inh,TNIK,8%
same,%Inh,TNK1,0%
same,%Inh,TNK2,9%
same,%Inh,TNNI3K,11%
same,%Inh,TRKA,22%
same,%Inh,TRKB,67%
same,%Inh,TRKC,37%
same,%Inh,TRPM6,0%
COc1cccc(NC(=O)Nc2ccc(C)c(-c3ccc(C(=O)Nc4ccncc4)cc3)c2)c1 [GSK1398474],%Inh,TAOK1,0%
same,%Inh,TAOK2,0%
same,%Inh,TAOK3,4%
same,%Inh,TBK1,29%
same,%Inh,TEC,5%
same,%Inh,TESK1,19%
same,%Inh,TGFBR1; [1],0%
same,%Inh,TGFBR2,0%
same,%Inh,TIE1,0%
same,%Inh,TIE2,0%
same,%Inh,TLK1,11%
same,%Inh,TLK2,0%
same,%Inh,TNIK,0%
same,%Inh,TNK1,10%
same,%Inh,TNK2,16%
same,%Inh,TNNI3K,20%
same,%Inh,TRKA,4%
same,%Inh,TRKB,0%
same,%Inh,TRKC,2%
same,%Inh,TRPM6,31%
Fc1ccc(-c2nc[nH]c2-c2ccncc2)cc1 [SB-217360],%Inh,TAOK1,0%
same,%Inh,TAOK2,40%
same,%Inh,TAOK3,7%
same,%Inh,TBK1,48%
same,%Inh,TEC,0%
same,%Inh,TESK1,0%
same,%Inh,TGFBR1; [1],37%
same,%Inh,TGFBR2,53%
same,%Inh,TIE1,0%
same,%Inh,TIE2,3%
same,%Inh,TLK1,0%
same,%Inh,TLK2,0%
same,%Inh,TNIK,51%
same,%Inh,TNK1,0%
same,%Inh,TNK2,0%
same,%Inh,TNNI3K,0%
same,%Inh,TRKA,0%
same,%Inh,TRKB,0%
same,%Inh,TRKC,4%
same,%Inh,TRPM6,6%
COc1nccc(-c2c(-c3ccc(F)cc3)ncn2CCCN2CCOCC2)n1 [SB-282852],%Inh,TAOK1,0%
same,%Inh,TAOK2,0%
same,%Inh,TAOK3,0%
same,%Inh,TBK1,19%
same,%Inh,TEC,0%
same,%Inh,TESK1,8%
same,%Inh,TGFBR1; [1],20%
same,%Inh,TGFBR2,0%
same,%Inh,TIE1,0%
same,%Inh,TIE2,33%
same,%Inh,TLK1,26%
same,%Inh,TLK2,0%
same,%Inh,TNIK,0%
same,%Inh,TNK1,0%
same,%Inh,TNK2,0%
same,%Inh,TNNI3K,0%
same,%Inh,TRKA,61%
same,%Inh,TRKB,56%
same,%Inh,TRKC,13%
same,%Inh,TRPM6,0%
Cc1ccccc1-c1cc(-c2c[nH]nc2-c2ccccn2)ccn1 [GW680061],%Inh,TAOK1,0%
same,%Inh,TAOK2,0%
same,%Inh,TAOK3,0%
same,%Inh,TBK1,0%
same,%Inh,TEC,15%
same,%Inh,TESK1,24%
same,%Inh,TGFBR1; 1 µM,5%
same,%Inh,TGFBR2,0%
same,%Inh,TIE1,6%
same,%Inh,TIE2,0%
same,%Inh,TLK1,0%
same,%Inh,TLK2,0%
same,%Inh,TNIK,8%
same,%Inh,TNK1,0%
same,%Inh,TNK2,16%
same,%Inh,TNNI3K,0%
same,%Inh,TRKA,0%
same,%Inh,TRKB,0%
same,%Inh,TRKC,16%
same,%Inh,TRPM6,0%
COc1cccc(CNC(=O)NC2CCN(c3ccnc(Nc4ccc(F)cc4)n3)C2)c1 (centres unmarked) [GSK1379723],%Inh,TAOK1,0%
same,%Inh,TAOK2,0%
same,%Inh,TAOK3,0%
same,%Inh,TBK1,0%
same,%Inh,TEC,7%
same,%Inh,TESK1,100%
same,%Inh,TGFBR1; [1],21%
same,%Inh,TGFBR2,0%
same,%Inh,TIE1,24%
same,%Inh,TIE2,0%
same,%Inh,TLK1,0%
same,%Inh,TLK2,0%
same,%Inh,TNIK,0%
same,%Inh,TNK1,0%
same,%Inh,TNK2,16%
same,%Inh,TNNI3K,4%
same,%Inh,TRKA,0%
same,%Inh,TRKB,0%
same,%Inh,TRKC,5%
same,%Inh,TRPM6,0%
Cc1nccc(-c2c(-c3ccc(F)cc3)ncn2CCCN2CCOCC2)n1.Cl [SB-282975],%Inh,TAOK1,4%
same,%Inh,TAOK2,12%
same,%Inh,TAOK3,0%
same,%Inh,TBK1,16%
same,%Inh,TEC,15%
same,%Inh,TESK1,37%
same,%Inh,TGFBR1; [1],1%
same,%Inh,TGFBR2,0%
same,%Inh,TIE1,0%
same,%Inh,TIE2,99.9%
same,%Inh,TLK1,0%
same,%Inh,TLK2,0%
same,%Inh,TNIK,0%
same,%Inh,TNK1,37%
same,%Inh,TNK2,26%
same,%Inh,TNNI3K,0%
same,%Inh,TRKA,0%
same,%Inh,TRKB,0%
same,%Inh,TRKC,16%
same,%Inh,TRPM6,0%
